From PubChem BioAssay AID463173 (ICCB-Longwood Screening Facility, Harvard Medical School, 2010)
Screen size: about 52,000 compounds; about 4,300 (8.3%) were called active. The full list was thinned out, with actives kept by preference. Unmarked numbers belong to inactive results. Rule as the data show it: active = survival mostly below about 52% (no sharp cut-off); inactive = mostly above about 56%.

tested on: DeltatarO mutant; experiment: S. aureus survival, RN4220 and DeltatarO strains – OD600, teichoic acid synthesis inhibitors, primary screen (AID 463173); settings: S. aureus RN4220 wild type/DeltatarO growth, OD600, 18 h, stronger effect = lower value, screened at 18.75 µg/mL (by protocol)

SMILES | survival
CCOc1ccccc1OCCCCn1c(-c2ccc(Cl)cc2)nc2ccccc2c1=O | 45%
Cc1cc(C)cc(NC(=O)CSc2nnc(COc3ccccc3Cl)o2)c1 | 12% (active)
CCOc1ccc(NC(=O)C2CCC(CNS(=O)(=O)c3ccc4c(c3)CCCC(=O)N4)CC2)cc1 (stereo not given) | 47% (active)
CC(C)Nc1nc(Cl)nc(NNC(=O)C(C)Oc2ccccc2)n1 (stereo not given) | 93%
COc1cc(OC)cc(C(=O)N2CCN(C(=O)COc3ccccc3)CC2)c1 | 54% (active)
Cc1ccc(CNc2nccn(-c3cc(C)cc(C)c3)c2=O)cc1 | 95%
COc1ccc(NC(=O)Cn2nc(SC)c(S(=O)(=O)c3ccc(C)cc3)c2N)cc1OC | 25% (active)
COc1ccc(Br)cc1C(=O)Nc1cccc2ccc(C)nc12 | 73%
O=C(c1cc2cc3ccc(Cl)cc3nc2o1)N1CCN(c2cccc(Cl)c2)CC1 | 46% (active)
CCc1nnc(NC(=O)c2nc(SC)ncc2Cl)s1 | 109%
CCc1ccc(OCC(=O)NCc2nc(-c3cccc(C)c3)no2)c(Br)c1 | 94%
CCC(C)NC(=O)C1CCN(S(=O)(=O)c2ccc3c(ccn3CC)c2)CC1 (stereo not given) | 8% (active)
Cc1ccc(NC(=O)Cn2c(=O)n(-c3ccc(C)cc3)c(=O)c3c2cnn3C)cc1 | 63%
Cc1ccc(CNC(=O)c2ccc3c(c2)N(Cc2cccc(C)c2)C(=O)CS3)cc1 | 46% (active)
CCCCc1ccc(NC(=O)CSc2nnc3[nH]c(=O)cc(C)n23)cc1 | 95%
C=CCc1ccccc1OCCSc1nc(-c2ccc(C(C)(C)C)cc2)nc2cc(=O)[nH]n12 | 32% (active)
CCOc1ccc(NC(=O)C(=O)NCCc2sc(-c3ccc(C)cc3)nc2C)cc1 | 79%
CN1C(=O)/C(=C2/SC(=S)N(c3cccc(O)c3)C2=O)c2ccccc21 | 54%
COc1ccccc1-c1noc(CCCC(=O)Nc2cc(C)ccc2C)n1 | 54%
COc1ccc(-n2nc(C(=O)Nc3ccc(C)cn3)c3c4ccccc4n(C)c3c2=O)cc1 | 76%
O=c1c2c(-c3ccc(Cl)cc3)ccnc2[nH]n1-c1ccccc1 | 67%
COc1ccc(-c2nc3sc(CCNS(=O)(=O)c4c(C)cc(C)cc4C)c(C)n3n2)cc1 | -1% (active)
CCC(=O)N(CCC(c1ccccc1)c1ccc2c(c1)OCO2)Cc1ccc(OC(C)C)cc1 (stereo not given) | 0% (active)
Fc1ccc(NCc2ccccc2-c2nnc(-c3ccccc3Cl)o2)cc1Cl | 77%

SMILES | survival
Cc1ccc(N2C(=O)SC(Nc3ccccc3)C2=O)cc1 (stereo not given) | 83%
O=C(CSc1nc2c([nH]c3ccccc32)c(=O)n1-c1cccc(C(F)(F)F)c1)N1CCc2ccccc21 | 78%
Cc1ccc2c(c1)N(CC(=O)N(Cc1cccnc1)C1CCCC1)C(=O)C(C)O2 (stereo not given) | 97%
COC(=O)c1ccc(-c2ccc(/C=N/NC(=O)CC3(C)OCCCO3)o2)cc1 | 96%
O=C(CSc1cn(CC(=O)N2CCOCC2)c2ccccc12)Nc1ccccc1F | 88%
O=C(Nc1ccc(N2CCC(N3CCCCC3)CC2)c(C(=O)O)c1)c1ccccc1 | 96%
Cc1ccc(-c2onc(C)c2C)cc1S(=O)(=O)Nc1ccc(Cl)cn1 | 97%
COc1ccc(CCN(Cc2cc3cc(C)ccc3n3nnnc23)C(=O)N(C)C)cc1OC | 86%
COc1ccc(C(=O)Nc2nccs2)cc1OC | 79%
COc1ccc(-c2nc3cc(NC(=O)c4cc5ccccc5o4)ccc3o2)cc1 | 62%
CC1=C(C(=O)Nc2ccc(C)cc2C)C(c2ccccc2C)n2ncnc2N1 (stereo not given) | 100%
O=C(CCn1ccc2cc(S(=O)(=O)N3CCCC3)ccc21)NCc1ccccc1F | 94%
COCCCNC(=O)c1[nH]c2ccccc2c1Sc1ccc(C)cc1 | 69%
COc1ccc(/C=C/C(=O)Nc2ccc(Cl)c(Cl)c2)cc1 | 66%
CC(=O)N1CCc2cc(Br)cc(S(=O)(=O)CCC(=O)N3CCN(c4ccc(F)cc4)CC3)c21 | 67%
Cc1ccc2nc(N3CCN(c4ccc(F)cc4)CC3)c3nnnn3c2c1 | 55%
CC(=O)c1cccc(NC(=O)C2=CC(c3ccc4c(c3)OCO4)=NS(=O)(=O)N2C)c1 | 72%
CCc1ccc2c(c1)c(=O)c(S(=O)(=O)c1ccccc1)cn2CC(=O)Nc1ccc(OC)cc1 | 76%
Cc1ccc(NC(=O)c2c(NC(=O)c3ccccc3Cl)sc3c2CCC3)cc1 | 160%
COc1cccc(NS(=O)(=O)c2ccc3c(c2)[C@H]2C=CC[C@H]2[C@@H](c2ccccc2Cl)N3)c1 | 163%
COc1cc(NS(=O)(=O)c2ccc3c(c2)CCCN3C(C)=O)cc(OC)c1OC | 89%
Cc1ccc(S(=O)(=O)c2nc(-c3cccs3)oc2N2CCCCC2)cc1 | 39% (active)
CCC(=O)Nc1ccc(Cl)c(-c2nc3ccccc3[nH]2)c1 | 49% (active)
CCCCOc1ccc(C2c3c(oc4ccccc4c3=O)C(=O)N2c2nc(C)c(C(=O)OCC)s2)cc1OC (stereo not given) | 55%

SMILES | survival
O=C(CSc1nc2ccccc2n1Cc1ccccc1)NCc1ccccc1 | 95%
Cc1ccc2cccc(NC(=O)COc3ccccc3[N+](=O)[O-])c2n1 | 75%
O=C(Cn1ncc2c3ccccc3n(Cc3ccc(Cl)cc3)c2c1=O)NC1CCCCCC1 | 96%
O=C(NCC1CCCO1)Nc1c[nH]c2c(Cl)cccc2c1=O (stereo not given) | 97%
CCc1ccccc1NC(=O)CCc1c(C)nc2cc(-c3ccccc3)nn2c1C | 59%
COc1ccc(NC(=O)CSc2nnc(-c3nonc3NC(C)=O)n2C)cc1Cl | 55%
Cc1ccc(NS(=O)(=O)c2ccc3nc(-c4ccccc4)[nH]c3c2)c(Br)c1 | 79%
CN(C)CCCNc1nc(-c2ccc(Cl)cc2)cs1 | 132%
COc1ccc(-c2cn3cccnc3n2)cc1NC(=O)c1cc(C)cc(C)c1 | 61%
CCC(=O)Nc1ccccc1-c1nc2ccccc2n(C(C)C(=O)Nc2ccc(OC)cc2)c1=O (stereo not given) | 55%
COc1ccc(C(C#N)N2N=C(C)CC2c2ccccc2)cc1OC (stereo not given) | 108%
CCCCC(=O)N1CC(=O)Nc2ccc(F)cc2C1c1ccc(F)cc1 (stereo not given) | 60%
CCOCCCNC(=O)Cn1ncc2c([nH]c3ccc(C)cc32)c1=O | 83%
CCn1c(NCc2ccccc2)nc2ccccc21 | 95%
CCc1c(C)sc2c1CCN(C(=O)Nc1cc(Cl)c(OC)cc1OC)C2c1ccccc1 (stereo not given) | 63%
COc1ccc(-c2noc(CSc3nnc(C)n3-c3ccc(C)cc3)n2)cc1 | 57% (active)
CCCCOc1cccc(C(=O)Nc2sc3c(c2C(=O)OCC)CCCC3)c1 | 53%
COc1ccc(C2CC(=O)c3cc(-c4nc(-c5ccc(Cl)cc5)c(C)s4)c(=O)[nH]c3C2)cc1 (stereo not given) | 70% (active)
Cc1ccc(Cl)cc1N1CCN(C(=O)c2cn(C)c3ccc(S(=O)(=O)N4CCCC4)cc3c2=O)CC1 | 124%
O=C(NCCc1ccccc1)c1cc(-c2ccc(Cl)c(Cl)c2)on1 | 57%
COc1ccc(CN2C(=O)N(c3ccc(F)cc3)C(=O)C2CC(=O)Nc2ccccc2)cc1 (stereo not given) | 77%
CC(C)(C)NC(=O)c1cnn(-c2ccccc2)c1C1CCN(C(=O)OC(C)(C)C)CC1 | 78%
